According to PubChem BioAssay AID1159580 (chemical genetic matrix, 2015):
About 2,000 (36%) of roughly 5,500 compounds were called active. Another 18% or so got no clear call; they are omitted. Cut-off read from the data, not from the text of the source: active = normalized growth mostly below about 0.91 (no sharp cut-off); inconclusive = no clear call, values can overlap the other calls; inactive = mostly above about 0.92. Some of the results follow.

Assay: chemical genetic growth profiling, strain panel (AID 1159580);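 note: tested at 20 µM; growth read once vehicle control cultures reached saturation at 30 °C; 1 = growth at the plate median or of vehicle wells; lower values mean less growth of the strain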
Details: growth OD

Measured: normalized growth

CCCCC/C=C\C/C=C\C/C=C\C/C=C\CCCC(=O)O
inactive: S. cerevisiae deletion strains, locus YJR043C, strain POL32, hits give low values 0.975 | S. cerevisiae deletion strains, locus YJR075W, strain HOC1, hits give low values 0.968 | S. cerevisiae deletion strains, locus YKL009W, strain mrt4, hits give low values 0.982 | S. cerevisiae deletion strains, locus YKL068W, hits give low values 0.973 | S. cerevisiae deletion strains, locus YKL085W, strain MDH1 (second series), hits give low values 0.958 | S. cerevisiae deletion strains, locus YKL085W, strain MDH1, hits give low values 0.958 | S. cerevisiae deletion strains, locus YKL160W, strain elf1, hits give low values 0.98 | S. cerevisiae deletion strains, locus YKL190W, strain CNB1, hits give low values 0.987 | S. cerevisiae deletion strains, locus YKR026C, strain gcn3, hits give low values 0.944 | S. cerevisiae deletion strains, locus YKR091W, strain srl3, hits give low values 0.967 | S. cerevisiae deletion strains, locus YLL001W, strain dnm1, hits give low values 0.96 | S. cerevisiae deletion strains, locus YLL026W, hits give low values 0.976 | S. cerevisiae deletion strains, locus YLL041C, strain sdh2, hits give low values 0.975 | S. cerevisiae deletion strains, locus YLR027C, strain aat2, hits give low values 0.978 | S. cerevisiae deletion strains, locus YLR039C, strain RIC1, hits give low values 0.686 | S. cerevisiae deletion strains, locus YLR058C, strain SHM2, hits give low values 0.972 | S. cerevisiae deletion strains, locus YLR102C, strain apc9, hits give low values 0.971 | S. cerevisiae deletion strains, locus YLR221C, strain rsa3, hits give low values 0.972 | S. cerevisiae deletion strains, locus YLR258W, strain gsy2, hits give low values 0.966 | S. cerevisiae deletion strains, locus YLR262C, strain YPT6, hits give low values 0.719 | S. cerevisiae deletion strains, locus YLR268W, strain sec22, hits give low values 1.01 | S. cerevisiae deletion strains, locus YLR320W, strain mms22, hits give low values 0.884 | S. cerevisiae deletion strains, locus YLR330W, strain CHS5, hits give low values 0.984 | S. cerevisiae deletion strains, locus YLR342W, strain FKS1 (second series), hits give low values 0.942 | S. cerevisiae deletion strains, locus YLR342W, strain FKS1, hits give low values 0.969 | S. cerevisiae deletion strains, locus YLR357W, strain rsc2, hits give low values 0.935 | S. cerevisiae deletion strains, locus YLR370C, strain arc18, hits give low values 0.964 | S. cerevisiae deletion strains, locus YLR371W, strain rom2, hits give low values 0.975 | S. cerevisiae deletion strains, locus YLR384C, strain iki3, hits give low values 0.982 | S. cerevisiae deletion strains, locus YLR418C, strain cdc73, hits give low values 0.953 | S. cerevisiae deletion strains, locus YML016C, strain PPZ1, hits give low values 1 | S. cerevisiae deletion strains, locus YML032C, strain rad52, hits give low values 0.967 | S. cerevisiae deletion strains, locus YML120C, strain ndi1, hits give low values 0.986 | S. cerevisiae deletion strains, locus YML124C, strain tub3, hits give low values 0.983 | S. cerevisiae deletion strains, locus YMR058W, strain fet3, hits give low values 0.919 | S. cerevisiae deletion strains, locus YMR078C, strain ctf18, hits give low values 0.964 | S. cerevisiae deletion strains, locus YMR125W, strain sto1, hits give low values 0.977 | S. cerevisiae deletion strains, locus YMR129W, hits give low values 0.977 | S. cerevisiae deletion strains, locus YMR205C, strain PFK2, hits give low values 0.919 | S. cerevisiae deletion strains, locus YMR223W, strain ubp8, hits give low values 0.953 | S. cerevisiae deletion strains, locus YMR231W, strain pep5, hits give low values 0.974 | S. cerevisiae deletion strains, locus YMR263W, strain SAP30, hits give low values 1 | S. cerevisiae deletion strains, locus YMR307W, strain GAS1, hits give low values 0.966 | S. cerevisiae deletion strains, locus YNL067W, strain RPL9B, hits give low values 0.987 | S. cerevisiae deletion strains, locus YNL128W, strain TEP1, hits give low values 0.995 | S. cerevisiae deletion strains, locus YNL153C, strain GIM3, hits give low values 1 | S. cerevisiae deletion strains, locus YNL209W, strain ssb2, hits give low values 0.983 | S. cerevisiae deletion strains, locus YNL233W, strain BNI4, hits give low values 0.981 | S. cerevisiae deletion strains, locus YNL248C, strain rpa49, hits give low values 0.972 | S. cerevisiae deletion strains, locus YNL250W, strain rad50, hits give low values 0.924 | S. cerevisiae deletion strains, locus YNL271C, strain bni1, hits give low values 0.973 | S. cerevisiae deletion strains, locus YNL298W, strain CLA4, hits give low values 0.956 | S. cerevisiae deletion strains, locus YNL322C, strain KRE1 (second series), hits give low values 0.996 | S. cerevisiae deletion strains, locus YNL322C, strain KRE1, hits give low values 0.986 | S. cerevisiae deletion strains, locus YNR049C, strain mso1, hits give low values 0.971 | S. cerevisiae deletion strains, locus YNR052C, strain pop2, hits give low values 0.977 | S. cerevisiae deletion strains, locus YOL006C, strain TOP1, hits give low values 0.836 | S. cerevisiae deletion strains, locus YOL012C, strain htz1 0.8 | S. cerevisiae deletion strains, locus YOL147C, strain pex11, hits give low values 0.987 | S. cerevisiae deletion strains, locus YOR001W, strain rrp6, hits give low values 0.971 | S. cerevisiae deletion strains, locus YOR061W, strain CKA2, hits give low values 0.986 | S. cerevisiae deletion strains, locus YOR069W, strain VPS5, hits give low values 0.99 | S. cerevisiae deletion strains, locus YOR070C, strain gyp1, hits give low values 0.98 | S. cerevisiae deletion strains, locus YOR080W, strain dia2, hits give low values 0.97 | S. cerevisiae deletion strains, locus YOR083W, strain WHI5, hits give low values 0.996 | S. cerevisiae deletion strains, locus YOR106W, strain vam3, hits give low values 0.978 | S. cerevisiae deletion strains, locus YOR136W, strain idh2, hits give low values 0.965 | S. cerevisiae deletion strains, locus YOR144C, strain elg1, hits give low values 0.986 | S. cerevisiae deletion strains, locus YOR184W, strain ser1, hits give low values 0.895 | S. cerevisiae deletion strains, locus YOR265W, strain rbl2, hits give low values 0.978 | S. cerevisiae deletion strains, locus YOR270C, strain vph1, hits give low values 0.924 | S. cerevisiae deletion strains, locus YOR290C, strain snf2, hits give low values 0.89 | S. cerevisiae deletion strains, locus YOR316C, strain cot1, hits give low values 0.982 | S. cerevisiae deletion strains, locus YPL051W, strain arl3, hits give low values 0.985 | S. cerevisiae deletion strains, locus YPL055C, strain LGE1, hits give low values 0.972 | S. cerevisiae deletion strains, locus YPL078C, strain atp4, hits give low values 0.967 | S. cerevisiae deletion strains, locus YPL106C, strain sse1, hits give low values 0.931 | S. cerevisiae deletion strains, locus YPL240C, strain hsp82, hits give low values 0.978 | S. cerevisiae deletion strains, locus YPL241C, strain CIN2, hits give low values 0.986 | S. cerevisiae deletion strains, locus YPR119W, strain clb2, hits give low values 0.969 | S. cerevisiae deletion strains, locus YPR141C, strain kar3, hits give low values 0.975 | S. cerevisiae deletion strains, locus YPR163C, strain tif3, hits give low values 0.965 | S. cerevisiae deletion strains, locus YPR167C, strain met16, hits give low values 0.986 | S. cerevisiae deletion strains, strain wtn01, hits give low values 0.972 | S. cerevisiae strains, strain wild type, hits give low values 0.976
active: S. cerevisiae deletion strains, locus YKR001C, strain vps1, hits give low values 0.857 | S. cerevisiae deletion strains, locus YLR262C, strain YPT6 (second series), hits give low values 0.856 | S. cerevisiae deletion strains, locus YNL071W, strain lat1, hits give low values 0.857 | S. cerevisiae deletion strains, locus YNL307C, strain MCK1, hits give low values 0.733
